Screening data: PubChem BioAssay, several laboratories
mHtt clearance – mutant huntingtin protein clearance. actives 0.42% (n = 47,000). AID 853. HeLa Exon1htt(103Q)mCFP, aggregate imaging; zero = plate's median compound well. inhibition, % at 1.5 µM;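 active means inhibition of aggregate fluorescence above about 70%, also judged a hit by eye on the cell image, limit read from the data, passing the limit was not always enough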;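 further: cells exposed to compound for three days before fixation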
SKBR3 24h inh – SK-BR-3 proliferation inhibitors; viability, % at 10 µM; actives 0.47% (n = 41,000); SK-BR-3 viability, CellTiter-Glo ATP luminescence, 24 h; active compounds read low;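 active means viability at or below the median of all test compounds minus 3 SD, in both replicates if run twice, cut at about 45% in these data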
Large screens that a line does not name were inactive. A selection: hits, their analogues and other compounds. The true share with any hit is near 0.58%.

CCOC(=O)Cn1nnnc1CN(Cc1ccc(OC)cc1)Cc1cc2cc(C)ccc2[nH]c1=O	SKBR3 24h inh 39.4
CC(=O)N1CCc2cc(Br)cc(S(=O)(=O)N3CCN(C(=O)c4ccco4)CC3)c21	none (no result: mHtt clearance)
CCCCN(C(=O)Cn1nnc2ccccc21)C(C(=O)NCCOC)c1ccccc1 (stereo not drawn)	none (no result: SKBR3 24h inh)
O=C(O)CC(CP(=O)(c1ccccc1)c1ccccc1)C(=O)O (stereo not drawn)	none (no result: SKBR3 24h inh)
CCOc1ccc2ccccc2c1CNCCN1CCOCC1	mHtt clearance 70.0
O=C(Nc1cccc2c1CCCC2)c1ccncc1	none (no result: SKBR3 24h inh)
Cc1nc(Cc2nnc(SCc3nc(N)nc(Nc4ccccc4C)n3)o2)cs1	SKBR3 24h inh 36.0 (no result: mHtt clearance)
COc1ccccc1CN(Cc1cc2cc(C)cc(C)c2[nH]c1=O)Cc1nnnn1CC1CCCO1 (stereo not drawn)	none (no result: SKBR3 24h inh)
Cc1cc(C)nc(N2CCCC(C(=O)NCCc3ccccc3F)C2)n1 (stereo not drawn)	SKBR3 24h inh 42.6 (no result: mHtt clearance)
CCOC(=O)Cn1nnnc1CN(Cc1ccc(OC)cc1)Cc1cc2cc(CC)ccc2[nH]c1=O	none (no result: mHtt clearance)
CSc1nsc(SC)c1C(=O)N1CCN(S(=O)(=O)c2ccc(C)cc2)C1C (stereo not drawn)	SKBR3 24h inh 44.0
COCCSc1ccccc1C(=O)Nc1cc(C)on1	mHtt clearance 74.8 (no result: SKBR3 24h inh)
CN(C(=O)c1cccc(C#N)c1)c1nnc(-c2ccccn2)s1	none (no result: SKBR3 24h inh)
CCOCCCn1c(C)nc2c(c1=O)c1nc3ccccc3nc1n2CCC1=CCCCC1	SKBR3 24h inh 12.3 (no result: mHtt clearance)
COCCSc1ccccc1C(=O)NCc1ccco1	none (no result: SKBR3 24h inh)
CCSc1cnc(-c2ccccc2)n1CC	none (no result: mHtt clearance)
O=C(CCSCCc1ccccn1)Nc1ccc(Br)cn1	none (no result: SKBR3 24h inh)
Cc1nn(Cc2ccc(C(=O)Nc3ccc(Br)c4cccnc34)o2)c(C)c1Br	none (no result: SKBR3 24h inh)
Cc1cc(Cl)c(S(=O)(=O)N2CCCCCC2)cc1OCC(N)=O	none (no result: SKBR3 24h inh)
CCCn1cnc2c(c1=O)c1nc3ccccc3nc1n2CCC1=CCCCC1	none
CCOC(=O)C1CCCN(S(=O)(=O)c2cc(OCC(N)=O)c(C)cc2Cl)C1 (stereo not drawn)	mHtt clearance 71.4
Cc1ccc2nsnc2c1S(=O)(=O)N1CCN(C(=O)C2CCCO2)CC1 (stereo not drawn)	SKBR3 24h inh 36.8 (no result: mHtt clearance)
CCC1Cc2c(nc3c4c(nc(N5CCOCC5)c(C#N)c24)NC(C)=N3)O1 (stereo not drawn)	none (no result: SKBR3 24h inh)
CCOC(=O)c1ncn2c1C(=O)OC2(C)C	none (no result: mHtt clearance)
Cc1cc(C)c2c(CC(=O)N(CCC#N)Cc3cccnc3)coc2c1	none
O=C(C1CCCO1)N1CCN(S(=O)(=O)c2ccccc2)CC1 (stereo not drawn)	none (no result: mHtt clearance)
CCOC(=O)N1CCN(CC(=O)Nc2ccc(OC)cc2)CC1	none (no result: SKBR3 24h inh)
CCCn1nnc(NC(=O)COc2ccc(C3CCCCC3)cc2)n1	none
CCOC(=O)CCn1cc(F)c(=O)n(Cc2ccccc2)c1=O	none
CN(C(=O)c1ccc(NC(=O)c2cnccn2)cc1)C1CCCCC1	none (no result: mHtt clearance)
Cc1ccccc1Nc1nc(N)nc(CSc2nnnn2-c2ccccc2)n1	none (no result: SKBR3 24h inh)
O=C(O)CC1SC(=Nc2ccccc2)N(c2ccccc2)C1=O (stereo not drawn)	none (no result: mHtt clearance)
CN(C)CCCOC(=O)Cc1ccc(Cl)cc1	none
O=C(CN1CCCC1)Nc1ccc(-c2nc3cc(NC(=O)CN4CCCC4)ccc3o2)cc1	none
COCCSc1ccccc1C(=O)Nc1nnc(COC)s1	none (no result: mHtt clearance)
COc1ccc(N2C(=O)C(CC(=O)O)S/C2=C\C(C)=O)cc1 (stereo not drawn)	SKBR3 24h inh 31.3 (no result: mHtt clearance)
CC1Cc2nc(SCC(=O)Nc3nc4ccccc4s3)n(C)c(=O)c2S1 (stereo not drawn)	none (no result: SKBR3 24h inh)
COc1ccccc1CN(Cc1cc2cc(C)ccc2[nH]c1=O)Cc1nnnn1CC1CCCO1 (stereo not drawn)	SKBR3 24h inh 37.1
O=C(O)CC(c1ccccc1)c1ccccc1	mHtt clearance 85.7
CN(C(=O)c1ccc(C#N)cc1)c1nnc(-c2ccccn2)s1	mHtt clearance 80.0 (no result: SKBR3 24h inh)
CCN(CC)CC(=O)Nc1c(C)cc(C)cc1C	none (no result: mHtt clearance)
C1=CC2CC1CC2CNCc1ccco1 (stereo not drawn)	none (no result: mHtt clearance)
CS(=O)(=O)N1CC(C(=O)NC2CC2)Oc2ccc(Cl)cc21 (stereo not drawn)	none (no result: SKBR3 24h inh)
CCCCOc1ccc(C(=O)C(CN2CCOCC2)c2ccccc2)cc1 (stereo not drawn)	none (no result: SKBR3 24h inh)
Cc1ccc(N=C2C(=S)N(c3ccc(C)cc3)C(=N)N2/N=C/c2ccc(Cl)cc2)cc1	none (no result: SKBR3 24h inh)
COc1ccc(C2(C(=O)NCCCN3CCOCC3)CCOCC2)cc1	none (no result: mHtt clearance)
CCOc1cc(C)nc(N2CCCC(C(=O)NCc3ccccc3F)C2)n1 (stereo not drawn)	none
Cc1nnc2sc(-c3cccc(NC(=O)c4ccc(-c5cccc(Cl)c5)o4)c3)nn12	none
CSc1nsc(SC)c1C(=O)N1CCN(S(=O)(=O)c2ccc(C)cc2)C1C(C)C (stereo not drawn)	none (no result: SKBR3 24h inh)
O=C(c1ccc2c3c(cccc13)CC2)N1CCN(c2ncccn2)CC1	none
CC(=O)N1CCc2cc(Br)cc(S(=O)(=O)N3CCCCCC3)c21	SKBR3 24h inh 40.7
O=C(c1ccc(F)cc1)C(CN1CCOCC1)c1ccccc1 (stereo not drawn)	SKBR3 24h inh 22.2
CN(C)CCCOC(=O)c1ccccc1Cl	mHtt clearance 73.0 (no result: SKBR3 24h inh)
Cc1nc2ccc(S(=O)(=O)Nc3ccccc3C)cc2s1	none (no result: mHtt clearance)
Cc1cc(C)n(C(=O)C(C)N2C(=O)c3ccccc3C2=O)n1 (stereo not drawn)	none (no result: mHtt clearance)
CCCCN(C(=O)Cn1nnc2ccccc21)C(C(=O)NCCOC)c1cccs1 (stereo not drawn)	mHtt clearance 74.5 (no result: SKBR3 24h inh)
Cc1ccc(-c2nn3c(C)nnc3s2)cc1NC(=O)c1ccc(-c2cccc(Cl)c2)o1	SKBR3 24h inh 33.0
COc1ccccc1NC(=O)CN(Cc1ccccc1)S(C)(=O)=O	none (no result: SKBR3 24h inh)
COc1ccc(S(=O)(=O)c2ccc(OC)c(OC)c2)cc1OC	none (no result: mHtt clearance)
CCOC(=O)N1CCN(CCC(=O)Nc2ccc(OC(F)(F)F)cc2)CC1	SKBR3 24h inh 37.4
CCOc1ccc(OCC)c(S(=O)(=O)NCCCN2CCOCC2)c1	none
O=C(OCc1ccc(Cl)cc1)c1ccccc1C(=O)c1ccccc1	none (no result: SKBR3 24h inh)
